This note sets out measurements from PubChem BioAssay AID602229 (The Scripps Research Institute Molecular Screening Center, 2012).

Out of some 360,000 compounds screened, about 1,300 (0.36%) were called active. What follows is part of a selection rich in actives, with near analogues and random picks from the rest. Values without a mark were called inactive.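 The calls were made as follows: active = inhibition above the mean of all tested compounds plus 3 SD (cut at about 70% in these data); inactive = the rest.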

Chain of Photoreceptor-specific nuclear receptor (Homo sapiens) (Q9Y5X4 whole entry, looked up, the tested form may be a part): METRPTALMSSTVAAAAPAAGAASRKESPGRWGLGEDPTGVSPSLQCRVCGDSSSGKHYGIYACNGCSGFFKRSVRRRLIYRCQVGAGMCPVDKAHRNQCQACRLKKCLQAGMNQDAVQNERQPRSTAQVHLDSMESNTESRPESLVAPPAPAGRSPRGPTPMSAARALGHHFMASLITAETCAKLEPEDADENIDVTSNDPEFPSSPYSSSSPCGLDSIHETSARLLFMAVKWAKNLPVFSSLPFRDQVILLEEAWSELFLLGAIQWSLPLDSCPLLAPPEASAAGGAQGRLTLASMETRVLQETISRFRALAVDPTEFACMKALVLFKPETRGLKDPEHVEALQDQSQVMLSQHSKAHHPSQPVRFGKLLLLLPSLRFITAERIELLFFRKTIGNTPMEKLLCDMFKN

The experiment concerns the target Photoreceptor-specific nuclear receptor (Homo sapiens) (UniProt Q9Y5X4). Put plainly: NR2E3 agonists in two-hybrid cells, primary screen, cell-based, luminescence, CHO-S, Gal4-NCOR/VP16-NR2E3 (AID 602229).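 Also: 0% = DMSO with NR2E3 transfected cells and 100% = cells lacking NR2E3 construct; higher means lower luciferase signal from less NR2E3 corepressor binding.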 The note with it: luciferase, at 3.98 µM, stronger effect = higher value.
Consider `CCOC(=O)N1CCN(C(=O)C2CCCN(c3ncnc4c3sc3cccc(F)c34)C2)CC1` (stereo not given), for which the inhibition of corepressor binding is -2.23%.

Regarding `FC(F)(F)c1nnc2c3ccccc3c(Cl)nn12`, the inhibition of corepressor binding was -2.37%.

With `Cc1cc2ccccn2c1C(=O)c1cccc(S(=O)(=O)N2CCOCC2)c1`, the inhibition of corepressor binding is 2.82%.

Regarding `CCNC(=O)N1CCNC(=O)C1CC(=O)Nc1ccc(C(=O)OCC)cc1` (stereo not given), the inhibition of corepressor binding was -12.7%.

For `COc1ccccc1-c1nn(Cc2ccccc2)cc1C(=O)N1CCN(c2ncccn2)CC1`, the inhibition of corepressor binding is -28.8%.

`O=C(CCc1nnc(CCCCc2ccccc2)o1)NC(c1cccnc1)C(F)(F)F` (stereo not given): the inhibition of corepressor binding is -10.3%.

With `COc1cccc(CNc2nc(NCc3cccs3)nc3ccsc23)c1`, the inhibition of corepressor binding is 88.5% (active).

Consider `C/C(=N\NC(=S)NCc1ccccc1)c1ccc(Cl)cc1`, for which the inhibition of corepressor binding is 73.8% (active).

Consider `COc1ccc(N(C)S(=O)(=O)c2ccc3c(c2)CC(C)N3C(=O)C2CC2)c(OC)c1` (stereo not given), for which the inhibition of corepressor binding is -11.9%.

For `CCOC(=O)c1cccc(NS(=O)(=O)c2c(C(=O)N3CCCCCC3)c(C)n(C)c2C)c1`, the inhibition of corepressor binding is -3.88%.

For `COc1ccc(CCNC(=O)COC(=O)Cc2cc(OC)c(OC)c(OC)c2)cc1`, the inhibition of corepressor binding is 0.01%.

As to `CC1CCCC(NC(=O)CN2CCN(Cc3ccc(Cl)cc3)C2=O)C1C` (stereo not given), the inhibition of corepressor binding is 2.85%.

In the case of `c1ccc(-c2nccc(-c3ccc(-n4cnc5ccccc54)cc3)n2)nc1`, the inhibition of corepressor binding was 34.3%.

`OC[C@@H]1CN(Cc2ccc(F)cc2)C[C@H](n2cnc3c(NC4CCCC4)ncnc32)O1`: the inhibition of corepressor binding was -45.5%.

`O=C(OC12CC3CC(CC(C3)C1)C2)c1ccc(NCc2cc(O)ccc2O)cc1`: the inhibition of corepressor binding is 91.5% (active).

Regarding `CC(C(=O)N1CCOCC1)N1c2cccc3cccc(c23)S1(=O)=O` (stereo not given), the inhibition of corepressor binding is -0.03%.

Take `CCOc1ccc(NC(=O)CN(C)C(=O)COc2cccc(CC)c2)cc1OCC`: the inhibition of corepressor binding was 2.58%.

Regarding `COc1ccc(-c2ccc(C(=O)NC(C)C)c3occc23)c(C)c1`, the inhibition of corepressor binding is 15.3%.

`CC1CN(Cc2ccco2)C(=S)N(c2ccccc2)C1=O` (stereo not given): the inhibition of corepressor binding is 10.4%.

With `CC(C)(C)Nc1nc(-c2ccccn2)nc2ccccc12`, the inhibition of corepressor binding was 98.8% (active).

Consider `CS(=O)(=O)N1CCN=C1SCc1ccc(F)cc1`, for which the inhibition of corepressor binding is -6.15%.

Regarding `O=C1CC(=O)Nc2cc(S(=O)(=O)N3CCN(c4cccc(C(F)(F)F)c4)CC3)ccc2N1`, the inhibition of corepressor binding is -3.07%.

Regarding `Cc1ccc(F)cc1NC(=O)CSCc1c(C)noc1C`, the inhibition of corepressor binding is -16.1%.

With `O=C(CCc1ccc(S(=O)(=O)NC2CCCCC2)cc1)NCc1ccccc1`, the inhibition of corepressor binding is 9.81%.

Consider `CCN(CC)S(=O)(=O)c1ccc(N(C)Cc2ccc(C(F)(F)F)cc2)nc1`, for which the inhibition of corepressor binding was 91.6% (active).

Consider `CCCN(CC(=O)Nc1ccc(C(N)=O)cc1)CC(=O)Nc1ccccc1C`, for which the inhibition of corepressor binding is 12.9%.

In the case of `O=C(NCc1ccccc1)c1cccc(NC(=O)C2CCCCC2)c1`, the inhibition of corepressor binding is -12.6%.

Turning to `COc1ccc(S(=O)(=O)Nc2ccc3oc(C)c(C(C)=O)c3c2)cc1`, the inhibition of corepressor binding was 60.2%.

`COc1cnc(-c2ccccn2)nc1Oc1ccc(C(C)(C)C)cc1`: the inhibition of corepressor binding is 103% (active).

Consider `O=C(c1ccco1)N1CCN(CC(=O)N(C2CCCCC2)C2CCS(=O)(=O)C2)CC1` (stereo not given), for which the inhibition of corepressor binding is -15.5%.

For the compound `COc1ccc(C(=O)OCC(=O)Nc2cc(C)on2)cc1F`, the inhibition of corepressor binding was 20.3%.

For `CCOC(=O)c1sc(C)c2c1NC(C)(c1cccc3ccccc13)NC2=O` (stereo not given), the inhibition of corepressor binding is -1.53%.

`O=C(CN1CCC(NC(=O)C2CC2)CC1)Nc1ccccc1[N+](=O)[O-]`: the inhibition of corepressor binding was -17.5%.

With `C=CCn1c(C)cc(C2=NNC(=NCC)SC2)c1C`, the inhibition of corepressor binding is 89.3% (active).

Turning to `Cc1ccc(NC(=O)C(C)OC(=O)Cc2c[nH]c3ccccc23)cc1S(=O)(=O)N1CCOCC1` (stereo not given), the inhibition of corepressor binding is 20.8%.

Regarding `CS(=O)(=O)c1ccc2nnn(OCC(=O)Nc3cccc(C#N)c3)c2c1`, the inhibition of corepressor binding is -3.52%.

For `O=S(=O)(Nc1ccccc1N1CCOCC1)c1ccc(Cl)s1`, the inhibition of corepressor binding was -7.37%.

Take `COc1ccccc1CNC(=O)CNC(=O)c1cn(-c2ccccc2OC)c(=O)c2ccccc12`: the inhibition of corepressor binding was 6.65%.

Consider `CNC(=O)C1CCN(S(=O)(=O)c2c(C)noc2/C=C/c2cccc(C)c2)CC1`, for which the inhibition of corepressor binding is -10.5%.

Take `CC(C)(C)C(=O)COC(=O)c1cc(S(=O)(=O)N2CCCCC2)ccc1N1CCOCC1`: the inhibition of corepressor binding is -9.47%.

Regarding `Oc1ccc(Br)cc1/C=N/Nc1ccccn1`, the inhibition of corepressor binding was 87.1% (active).

Consider `CCCn1nnnc1NCc1ccc(CC)cc1`, for which the inhibition of corepressor binding was 8.66%.

As for `Cn1nccc1C(=O)NC1CCCc2c1cnn2-c1ccccc1F` (stereo not given), the inhibition of corepressor binding is 105% (active).

As to `CN(O)C(=S)c1ccccc1`, the inhibition of corepressor binding is 98.8% (active).

As to `O=C1C=C(c2cc(C(F)(F)F)cc(C(F)(F)F)c2)C[C@@H](c2ccc3c(c2)OCO3)C1`, the inhibition of corepressor binding was -2.34%.

As for `CCn1nc(C)c(CN2CCN(Cc3ccc(OC)c(C)c3C)C(CCO)C2)c1C` (stereo not given), the inhibition of corepressor binding was -29.8%.

For the compound `O=C(CCn1c(=O)oc2ccccc21)Nc1ccon1`, the inhibition of corepressor binding is -8.66%.

Take `CCOC(=O)C1CCN(S(=O)(=O)c2c(C)noc2C)CC1`: the inhibition of corepressor binding was -11.3%.

As to `COc1ccc(OC)c(NC(=O)CN(C)CCOc2ccc(Br)cc2)c1`, the inhibition of corepressor binding was 7.2%.

As for `Cc1nnc(SCC(=O)Nc2ncc3c(n2)CC(C)(C)CC3=O)s1`, the inhibition of corepressor binding is -5.27%.

As to `CCc1nc2ccc(C(=O)NC3CCN(Cc4ccccc4)CC3)cn2c1N(CC)CCOC`, the inhibition of corepressor binding is -6.67%.

`COc1ccc(C(=O)NC2CC(C)(C)Cc3c2cnn3-c2ccccc2C)o1` (stereo not given): the inhibition of corepressor binding is -34.2%.

On to `O=C(Nn1cnnc1)c1cc(Cl)ccc1Cl`, for which the inhibition of corepressor binding was -4.56%.

With `CCOCc1c(C(=O)N2CCN(Cc3ccc(Br)s3)CC2)oc2ccccc12`, the inhibition of corepressor binding is -14.4%.

With `CCOC(=O)C(CO)NC(=O)C1(NC(C)=O)CCCC1` (stereo not given), the inhibition of corepressor binding was -34.7%.
